Source: PubChem BioAssay (Tox21)
Inconclusive results are not listed. Values without a mark were called inactive. Active and inactive are the calls of the source. Calls follow the shape of the dose curve; as a rule, active = well fitted cell-killing curve with a large enough effect in the repeat runs; inconclusive = weak or mixed curves; inactive = no such curve, though single readings can be large or run the other way.

Assay: qHTS assay to identify small molecule agonists of the peroxisome proliferator-activated receptor delta (PPARd) signaling pathway - cell viability counter screen (AID 743211); also: nearly all actives have a fitted effect of over 55% in size
Settings: PPARd-bla HEK293H viability, CellTiter-Glo luminescence, 17 h; series mostly up to 62.6 µM; activity change, negative = cytotoxicity: at the top concentration
From the text: U.S. Tox21 Program National Center for Advancing Translational Sciences [NCATS] NIH Chemical Genomics Center [NCGC] U.S. Environmental Protection Agency [EPA] National Institutes of Environmental Health Sciences [NIEHS] National Toxicology Program [NTP] U.S. Food and Drug Administration [FDA] Tox21 Assay Overview: The peroxisome proliferator-activated receptors (PPARs) are lipid-activated transcription factors of the nuclear receptor superfamily with three distinct subtypes namely PPAR alpha, PPAR delta (PPARd) and PPAR gamma. All these subtypes heterodimerizes with Retinoid X receptor (RXR) and have different physiological functions. […] To identify the compounds that activate PPAR-delta signaling, GeneBLAzer PPAR delta UAS-bla HEK293H cell line (Invitrogen, Carlsbad, CA, USA) containing a beta-lactamase reporter gene under the control of an Upstream Activator Sequence (UAS) was used to screen the Tox21 compound library. The cytotoxicity of the Tox21 compound library against the PPARd-bla cell line was tested in parallel by measuring the cell viability using CellTiter-Glo assay (Promega, Madison, WI) in the same wells.
Tox21 Assay Protocol Summary: PPARd-bla cells were dispensed at 3000 cells/6uL/well in 1536-well black wall/clear bottom plates using a Multidrop Combi (Thermo Fisher Scientific, Waltham, MA) dispenser. After the assay plates were incubated at 37 C and 5% CO2 for 5 h, 23 nL of compounds dissolved in DMSO, positive controls or DMSO only was transferred to the assay plate by a Pintool station (Kalypsys, San Diego, CA). The assay plates were incubated at 37C for 17 h. After 1 uL of LiveBLAzerTM B/G FRET substrate was added using a Bioraptr Flying Reagent Dispenser (FRD) workstation (Beckman Coulter, Indianapolis, IN, USA), the plates were incubated at room temperature for 2 h, and fluorescence intensity was measured by an Envision plate reader (PerkinElmer, Shelton, CT). For cell viability readout that measures cytotoxicity, 3 ul/well of CellTiter-Glo reagent was added into the assay plates using a Bioraptr FRD. After 30 min incubation at room temperature, the luminescence intensity in the plates was measured using a ViewLux plate reader (PerkinElmer).
% is scaled to controls: 0 for no effect and ±100 for the full control effect; potency is read from the fitted curve at half-maximal effect.

| Structure (SMILES) | activity change, negative = cytotoxicity | Potency |
| --- | --- | --- |
| CCCC(=O)OC(=O)CCC | 3.65% [at 81.1 µM] | – |
| CCN(CC)CC(=O)Nc1c(C)cccc1C(=O)OC | -3.54% | – |
| [Cl][Nd]([Cl])[Cl] | 3.16% | – |
| C=Cc1ccc(OC(C)=O)cc1 | 3.35% | – |
| O=P(O)(O)Oc1ccccc1 | 4.83% | – |
| CCCCCCC(CO)CCCC (stereo not given) | 23.5% | – |
| O=c1[nH]c2cc(C(F)(F)F)c(N3CCOCC3)cc2n(CP(=O)(O)O)c1=O | -4.04% | – |
| CC/C=C\C/C=C\C/C=C\CCCCCCCC(=O)OCC | -4.51% [at 81.1 µM] | – |
| COc1cc(S(=O)(=O)Nc2ccccc2)c(OC)cc1N | -2.15% | – |
| CCCCOC(=O)CCCCC(=O)OCCCC | 12.7% | – |
| Cc1ccc(NC(=O)N(C)C)cc1NC(=O)N(C)C | -13.4% | – |
| Cc1cn([C@H]2C[C@H](F)[C@@H](CO)O2)c(=O)[nH]c1=O | 0.267% | – |
| CC1=CC[C@@H]2C[C@H]1C2(C)C | -15.6% [at 13.2 µM] | – |
| Cc1cc([N+](=O)[O-])ccc1N | 4.66% | – |
| COc1ccc(-c2cc(C(F)F)nn2-c2ccc(S(N)(=O)=O)cc2)cc1F | 4.53% | – |
| Cc1ccc(Cl)cc1N | 3% [at 81.1 µM] | – |
| CO[C@@H]1[C@@H](OC)[C@H](C)[C@@](O)(CC(=O)O)O[C@H]1[C@H](C)[C@H]1O[C@@]2(CC[C@@](C)([C@H]3CC[C@@](C)([C@@H]4O[C@@H]([C@H]5O[C@](C)(O)[C@H](C)C[C@@H]5C)C[C@@H]4OC4C[C@H](OC)[C@@H](OC)[C@H](C)O4)O3)O2)C[C@H](O)[C@H]1C (stereo not given in full) | – | 2.98 µM (active) |
| O=C1OC[C@H](Cc2cccc(O)c2)[C@H]1Cc1cccc(O)c1 | -8.02% [at 29.1 µM] | – |
| CCOc1ncc(F)c(=O)[nH]1 | 4.3% | – |
| Cc1oc(=O)oc1COC(=O)[C@@H]1N2C(=O)[C@@H](NC(=O)[C@H](N)c3ccccc3)[C@H]2SC1(C)C | 14.5% | – |

| Structure (SMILES) | activity change, negative = cytotoxicity | Potency |
| --- | --- | --- |
| CNS(=O)(=O)c1cc(C(=O)N2CCC(CCN3C4CCC3CC(n3c(C)nc5ccccc53)C4)(c3cccc(F)c3)CC2)c(Cl)cc1F (stereo not given) | – | 8.71 µM (active) |
| CC(C)(C)NCC(O)COc1cccc2c1C[C@H](O)[C@H](O)C2 (stereo not given in full) | 18.8% | – |
| CC(C)(C)S | 11.6% [at 81.1 µM] | – |
| O=C(Oc1ccccc1)c1ccc2ccccc2c1O | -10.7% | – |
| CC[C@@H](CO)NCCN[C@@H](CC)CO | -0.704% | – |
| Cc1ccc2c(c1)CCCN2 | -13.7% | – |
| O=c1[nH][nH]c(=O)c2cc([N+](=O)[O-])ccc12 | 2.07% [at 81.1 µM] | – |
| FC(F)(F)C(F)(F)C(F)(F)C(F)(F)CCI | 5.45% [at 29.1 µM] | – |
| CCC(=O)OCc1ccc(OC)cc1 | 11.4% | – |
| CCCCOCCOC(=O)c1cccnc1 | -2.39% | – |
| CCN(CC)CCOC(=O)C(c1ccccc1)c1ccccc1 | 0.77% | – |
| O=C(NS(=O)(=O)/C=C/c1ccccc1)c1ccc(F)cc1Cl | -10.1% | – |
| N[C@@H](Cc1cc(I)c(O)c(I)c1)C(=O)O | 2.48% | – |
| CCCCC[C@H](O)/C=C/[C@H]1[C@H](O)CC(=O)[C@@H]1C/C=C\CCCC(=O)O | 1.64% | – |
| O=[N+]([O-])c1ccc2ncccc2c1 | 8.34% | – |
| CC(C)COC(=O)COc1cc(Cl)c(Cl)cc1Cl | -0.761% | – |
| Nc1c(Cl)cc(Cl)cc1[N+](=O)[O-] | 7.18% | – |
| CC(=O)OCC1=C(C(=O)O)N2C(=O)[C@@H](NC(=O)CSc3ccncc3)[C@H]2SC1 | 8.57% | – |
| O=C(O)CNC(=O)c1ccccc1I | 7.34% | – |
| Nc1ccc(N=Nc2ccc(N)cc2)cc1 | -2.95% | – |
